Results on ten compounds are retold here after PubChem BioAssay (NCI).

Assay [1] is described as follows: NCI Yeast Anticancer Drug Screen. Data for the rad50 strain (AID 155).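 Further: 0% = growth of vehicle-only cultures of the same strain.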 Particulars: S. cerevisiae rad50 strain growth inhibition, stronger effect = higher value. An outline of the steps:
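Readout: growth inhibition relative to vehicle-treated cultures. Compound exposure was carried out in a genetically defined yeast strain deficient in DNA damage repair.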

Assay [2] in a line: NCI Yeast Anticancer Drug Screen. Data for the mec2-1 strain (AID 157). The settings on record: S. cerevisiae mec2-1 strain, stronger effect = higher value. Put shortly: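 Mutant yeast (mec2-1) grown with compound; growth inhibition relative to vehicle control reported.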
The nature of assay [3]: NCI Yeast Anticancer Drug Screen. Data for the sgs1 mgt1 strain (AID 161).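 Further: 0% = growth of cultures given vehicle only.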 The settings on record: S. cerevisiae sgs1 mgt1 strain, stronger effect = higher value. Put shortly: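 Growth of a repair-deficient yeast mutant was monitored after compound treatment and expressed as inhibition relative to vehicle-treated cultures.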
Assay [4] is described as follows: NCI Yeast Anticancer Drug Screen. Data for the cln2 rad14 strain (AID 165).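 Further: 0% = growth equal to vehicle treated cultures.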 The settings on record: S. cerevisiae cln2 rad14 strain, stronger effect = higher value. Put shortly:
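Readout is yeast growth inhibition versus vehicle-treated controls, using a strain with cln2 and rad14 alterations exposed to compound.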

The nature of assay [5]: NCI Yeast Anticancer Drug Screen. Data for the bub3 strain (AID 167). The settings on record: S. cerevisiae bub3 mutant strain, stronger effect = higher value. An outline of the steps:
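Readout: yeast growth inhibition, expressed relative to vehicle-only wells. The test organism is a mutant strain from a panel with lesions in DNA repair or checkpoint genes.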

A short description of assay [6]: NCI Yeast Anticancer Drug Screen. Data for the mlh1 rad18 strain (AID 175). The settings on record: S. cerevisiae mlh1 rad18 strain growth inhibition, stronger effect = higher value. Put shortly:
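Genetically defined yeast (DNA repair-deficient) exposed to compounds; growth inhibition determined relative to vehicle.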

The mark [7] stands for this setting: at 5.0 µM (retest, dose inferred, filed as 0.5).
Setting [8] is: at 50.0 µM (retest, dose inferred, filed as 5.0).

Compounds without any hit were thinned out: in the full panel of roughly 79,000, 15% have a hit. Unmarked numbers belong to inactive results. The source made the active and inactive calls. No stated cut-off is given here; in the data, active means growth inhibition above about 70%; inactive means the rest.

For the compound `Cc1nn(-c2ccc(S(=O)(=O)[O-])cc2)c([O-])c1N=[N+](C)c1ccc(-c2ccc(N=Nc3ccc4c(S(=O)(=O)[O-])cc(S(=O)(=O)[O-])c(N)c4c3[O-])c([O-])c2)cc1[O-].[Cu+2].[Cu+2].[Na+]`, the growth inhibition in assay [1] (setting [7]) was 6%; in assay [1] (setting [8]), -15%; in assay [1] (at 50.0 µM) it was -26.5%; in assay [2] (setting [7]), -3%; in assay [2] (setting [8]), -17%; in assay [2] (at 50.0 µM), 18.9%. For the same compound, the growth inhibition in assay [3] (setting [7]) was 6%; in assay [3] (setting [8]), -15%; in assay [3] (at 50.0 µM) it was -19.4%; in assay [4] (setting [7]) it was -7%; in assay [4] (setting [8]) it was -28%; in assay [4] (at 50.0 µM) it was 64.5%. In addition, the growth inhibition in assay [5] (setting [7]) was -9%; in assay [5] (setting [8]) it was -11%; in assay [5] (at 50.0 µM), -60.1%; in assay [6] (setting [7]), -9%; in assay [6] (setting [8]) it was -4%; in assay [6] (at 50.0 µM), 17.6%.

With `CC1(CO)CCCC2(C)C1CCC1CC3C=CC12C1C(=O)OC(=O)C31` (stereo not given), the growth inhibition in assay [1] (setting [7]) was 41%; in assay [1] (setting [8]), 79% (active); in assay [1] (at 50.0 µM), 84.1% (active); in assay [2] (setting [7]), 25%; in assay [2] (setting [8]), 77% (active); in assay [2] (at 50.0 µM), 61.2%. Further, the growth inhibition in assay [3] (setting [7]) is 12%; in assay [3] (setting [8]) it was 86% (active); in assay [3] (at 50.0 µM), 24.6%; in assay [4] (setting [7]) it was 30%; in assay [4] (setting [8]), 82% (active); in assay [4] (at 50.0 µM), 27.8%. Further, the growth inhibition in assay [5] (setting [7]) is 23%; in assay [5] (setting [8]), 89% (active); in assay [5] (at 50.0 µM), 62.2%; in assay [6] (setting [7]), 36%; in assay [6] (setting [8]), 88% (active); in assay [6] (at 50.0 µM), 79.5% (active).

As for `CNc1nc(N)nc(N(C)c2ccc(Br)cc2)c1N=O`, the growth inhibition in assay [1] (setting [7]) is 22%; in assay [1] (setting [8]), 71% (active); in assay [1] (at 50.0 µM), 68.2%; in assay [2] (setting [7]), 40%; in assay [2] (setting [8]), 58%; in assay [2] (at 50.0 µM) it was 12.3%. The growth inhibition was 11% in assay [3] (setting [7]); 32% in assay [3] (setting [8]); 17.6% in assay [3] (at 50.0 µM); 16% in assay [4] (setting [7]); 33% in assay [4] (setting [8]); -30.7% in assay [4] (at 50.0 µM). The growth inhibition in assay [5] (setting [7]) was 20%; in assay [5] (setting [8]), 64%; in assay [5] (at 50.0 µM) it was 21.2%; in assay [6] (setting [7]), 36%; in assay [6] (setting [8]) it was 79% (active); in assay [6] (at 50.0 µM) it was 43.9%.

Take `Cc1ccc(S(=O)(=O)Nc2ccccc2C=O)cc1`: the growth inhibition was 17% in assay [1] (setting [7]); 54% in assay [1] (setting [8]); 99% (active) in assay [1] (at 50.0 µM); 19% in assay [2] (setting [7]); 69% in assay [2] (setting [8]); 99.3% (active) in assay [2] (at 50.0 µM). Moreover, the growth inhibition in assay [3] (setting [7]) is 16%; in assay [3] (setting [8]), 63%; in assay [3] (at 50.0 µM), 99% (active); in assay [4] (setting [7]) it was 1%; in assay [4] (setting [8]), 50%; in assay [4] (at 50.0 µM), 99% (active). Further, the growth inhibition in assay [5] (setting [7]) is 4%; in assay [5] (setting [8]), 49%; in assay [5] (at 50.0 µM), 98.8% (active); in assay [6] (setting [7]), 14%; in assay [6] (setting [8]), 84% (active); in assay [6] (at 50.0 µM), 99.1% (active).

In the case of `COc1cc[c]([Sn]([c]2ccc(OC)cc2)([c]2ccc(OC)cc2)[c]2ccc(OC)cc2)cc1`, the growth inhibition in assay [1] (setting [7]) is 1%; in assay [1] (setting [8]), 1%; in assay [1] (at 50.0 µM), 80.5% (active); in assay [2] (setting [7]) it was 6%; in assay [2] (setting [8]) it was 6%; in assay [2] (at 50.0 µM), 85.3% (active). Further, the growth inhibition in assay [3] (setting [7]) was -5%; in assay [3] (setting [8]), -5%; in assay [3] (at 50.0 µM) it was 80.8% (active); in assay [4] (setting [7]) it was -9%; in assay [4] (setting [8]), -9%; in assay [4] (at 50.0 µM) it was 85.8% (active). Also, the growth inhibition is 6% in assay [5] (setting [7]); 6% in assay [5] (setting [8]); 82.3% (active) in assay [5] (at 50.0 µM); -14% in assay [6] (setting [7]); -14% in assay [6] (setting [8]); 78.8% (active) in assay [6] (at 50.0 µM).

Turning to `CS/C(=N\C(=S)Nc1ccccc1)Nc1ccccc1`, the growth inhibition is 0% in assay [1] (setting [7]); 95% (active) in assay [1] (setting [8]); 99.2% (active) in assay [1] (at 50.0 µM); 25% in assay [2] (setting [7]); 94% (active) in assay [2] (setting [8]); 99.4% (active) in assay [2] (at 50.0 µM). Moreover, the growth inhibition was 38% in assay [3] (setting [7]); 97% (active) in assay [3] (setting [8]); 96.3% (active) in assay [3] (at 50.0 µM); 22% in assay [4] (setting [7]); 96% (active) in assay [4] (setting [8]); 97.3% (active) in assay [4] (at 50.0 µM). Besides, the growth inhibition is 34% in assay [5] (setting [7]); 98% (active) in assay [5] (setting [8]); 99% (active) in assay [5] (at 50.0 µM); 22% in assay [6] (setting [7]); 95% (active) in assay [6] (setting [8]); 98.1% (active) in assay [6] (at 50.0 µM).

With `COC(=O)C1(C)CCc2c(ccc3cccc(OC)c23)C1=O` (stereo not given), the growth inhibition in assay [1] (setting [7]) was 0%; in assay [1] (setting [8]) it was 99% (active); in assay [1] (at 50.0 µM) it was 1.65%; in assay [2] (setting [7]), 0%; in assay [2] (setting [8]) it was 98% (active); in assay [2] (at 50.0 µM), 21%. Also, the growth inhibition was 2% in assay [3] (setting [7]); 98% (active) in assay [3] (setting [8]); 66.9% in assay [3] (at 50.0 µM); -9% in assay [4] (setting [7]); 97% (active) in assay [4] (setting [8]); -3.75% in assay [4] (at 50.0 µM). Further, the growth inhibition in assay [5] (setting [7]) was 20%; in assay [5] (setting [8]), 99% (active); in assay [5] (at 50.0 µM), 86.8% (active); in assay [6] (setting [7]), 1%; in assay [6] (setting [8]) it was 99% (active); in assay [6] (at 50.0 µM), 44.5%.

Consider `O=C(c1ccccc1)N1CCN(c2cccc(Cl)c2)CC1`, for which the growth inhibition in assay [1] (setting [7]) was 0%; in assay [1] (setting [8]), 2%; in assay [1] (at 50.0 µM), 29.2%; in assay [2] (setting [7]) it was 0%; in assay [2] (setting [8]), 2%; in assay [2] (at 50.0 µM), 0.45%. Moreover, the growth inhibition is -2% in assay [3] (setting [7]); 8% in assay [3] (setting [8]); 12.7% in assay [3] (at 50.0 µM); -1% in assay [4] (setting [7]); 10% in assay [4] (setting [8]); -26.1% in assay [4] (at 50.0 µM). Moreover, the growth inhibition was 9% in assay [5] (setting [7]); 93% (active) in assay [5] (setting [8]); 77.4% (active) in assay [5] (at 50.0 µM); 1% in assay [6] (setting [7]); 12% in assay [6] (setting [8]); 16.3% in assay [6] (at 50.0 µM).

As to `CCOC(=O)C(C)(C)C`, the growth inhibition in assay [1] (setting [7]) is 0%; in assay [1] (setting [8]) it was 29%; in assay [1] (at 50.0 µM), 15.8%; in assay [2] (setting [7]), 3%; in assay [2] (setting [8]) it was 16%; in assay [2] (at 50.0 µM), -8.2%. Moreover, the growth inhibition in assay [3] (setting [7]) is 2%; in assay [3] (setting [8]), 12%; in assay [3] (at 50.0 µM) it was 14.4%; in assay [4] (setting [7]) it was 0%; in assay [4] (setting [8]), 11%; in assay [4] (at 50.0 µM) it was 25.6%. Moreover, the growth inhibition in assay [5] (setting [7]) is 2%; in assay [5] (setting [8]), 29%; in assay [5] (at 50.0 µM) it was 73% (active); in assay [6] (setting [7]) it was 3%; in assay [6] (setting [8]) it was 16%; in assay [6] (at 50.0 µM) it was 23.3%.

As for `C1=Nc2ccccc2/C1=C/c1ccccc1`, the growth inhibition in assay [1] (setting [7]) is 10%; in assay [1] (setting [8]) it was 22%; in assay [1] (at 50.0 µM), 72.9% (active); in assay [2] (setting [7]) it was -9%; in assay [2] (setting [8]) it was 20%; in assay [2] (at 50.0 µM), 48.8%. For the same compound, the growth inhibition in assay [3] (setting [7]) is -13%; in assay [3] (setting [8]) it was 19%; in assay [3] (at 50.0 µM), 49.7%; in assay [4] (setting [7]) it was 27%; in assay [4] (setting [8]), 26%; in assay [4] (at 50.0 µM), 40%. The growth inhibition was 9% in assay [5] (setting [7]); 38% in assay [5] (setting [8]); 64.4% in assay [5] (at 50.0 µM); 2% in assay [6] (setting [7]); 50% in assay [6] (setting [8]); 52.1% in assay [6] (at 50.0 µM).
